# Assay outcomes (PubChem BioAssay)
# An excerpt weighted towards active compounds, which were near 3.6% of everything screened.
# mHTT CaM bind – mHTT-calmodulin interaction abrogation; AlphaScreen His-mHTT/GST-CaM binding, luminescence; inhibition, % at 15 µM; actives 3.6% (n = 190,000)
# Pf apPOL block – Pf-apPOL DNA polymerase inhibition; Recombinant Pf-apPOL, molecular beacon fluorescence, 1.5 h; inhibition, % at 10 µM; actives 0.25% (n = 210,000)
# Numbers stand for hits; . = inactive; / = no result shown; ! = not active in a repeat. Cut-off read from the data, not from the text of the source: active = inhibition above about 50%; inactive = the rest.
SMILES,mHTT CaM bind,Pf apPOL block
O=C(Cc1cccc(F)c1)N1CCC(COc2ccccc2C(=O)N2CCCC2)CC1,.,.
Cc1ccc(-n2nc3ccc(NC(=O)C(C)C)cc3n2)cc1Cl,.,.
C=CCSc1nnc2c(n1)OC(c1ccc(OC)cc1)N(C(C)=O)c1ccccc1-2 (stereo not drawn),.,.
CC(C(=O)O)N1C(=O)C(=CC=Cc2ccco2)SC1=S (stereo not drawn),.,91
Cn1c(=O)n(-c2ccc(S(N)(=O)=O)cc2)c(=O)n1C,.,.
CC(C)CNC(=O)C1CCCN(c2nnc3ccc(Cl)cn23)C1 (stereo not drawn),.,.
Cc1ccc(=O)n(Cc2ccc(Cl)c(Cl)c2)n1,/,.
COCCC(=O)N1CCN(c2nc(CN3CCCCC3)cs2)CC1,.,.
Cn1c(N2CCC(C(=O)N3CCN(c4ccccc4F)CC3)CC2)cc(=O)n(C)c1=O,.,.
CC(C)C(=O)NCCc1csc(C2CCCN(C(=O)c3cccc(C#N)c3)C2)n1 (stereo not drawn),.,.
CCn1c(N2CCC(C(=O)N3CCN(c4ccc(F)cc4)CC3)CC2)cc(=O)n(C)c1=O,70.5,.
Cc1sc(C(=O)N2CCCC2)c2ncnc(NCc3cccc(Cl)c3)c12,.,.
O=C(Nc1cccc2ncccc12)c1ccc(-c2nnc(-c3ccccc3)o2)cc1,.,.
Cc1cccc(-n2ccnc2SCC(=O)Nc2ccc(F)cc2F)c1C,.,.
CN1c2cc(C(=O)N3CCN(c4cccc(Cl)c4)CC3)ccc2C(=O)N2CCCCC21 (stereo not drawn),97.0,.
Cc1cccc(NC(=O)CC2COc3ccccc3NC2=O)c1C (stereo not drawn),.,.
Nc1c(S(=O)(=O)O)cc(Nc2ccc(Nc3nc(Cl)nc(Nc4ccc(S(=O)(=O)O)cc4)n3)c(S(=O)(=O)O)c2)c2c1C(=O)c1ccccc1C2=O,/,.
CCCCCCCCCCCCSC(=S)NCC1CCCO1 (stereo not drawn),/,.
O=C(COc1ccc(F)cc1F)Nc1cccc(-c2ccc(N3CCOCC3)nn2)c1,.,.
O=C1C(=O)N(Cc2c(F)cccc2Cl)c2ccc(Br)cc21,66,.
Cc1ccc(-c2nc(-c3ccc(-n4ccnc4)nc3)no2)cc1,.,.
Cc1nc(NC(=O)c2ccc(-n3ccnc3)nn2)sc1C,90.0,.
Cc1cc(C(=O)NCc2n[nH]c(=O)c3ccccc23)c(C)o1,.,.
O=C(Nc1ccc(Br)cc1)/C(=C1\Nc2ccc([N+](=O)[O-])cc2N1)[N+](=O)[O-],.,52
CC1=CC(C)C(CNCCN2CCNCC2)C(C)C1 (stereo not drawn),.,.
SMILES,mHTT CaM bind,Pf apPOL block
CC1=NN(c2cccc(C(=O)O)c2)C(=O)/C1=C/c1ccc(-c2ccc(Br)cc2)o1,61.0,.
O=C(Cc1c[nH]c2ccccc12)N(Cc1cccs1)C1(C(=O)NC2CCCC2)CCCCC1,.,.
COc1ccc(C2C(C(=O)Nc3ccc(C)cc3)=C(C)Nc3ncnn32)cc1OC (stereo not drawn),.,.
COc1ccccc1NC(=O)c1ccc(-c2nc3ccccc3s2)s1,.,.
CC(C)C(=O)N(C)CC(=O)N1N=C(c2ccccc2F)CC1c1ccc(F)cc1 (stereo not drawn),.,.
CN(CC(=O)N1N=C(c2ccc(F)cc2)CC1c1ccc(F)cc1)C(=O)C1CCC1 (stereo not drawn),.,.
Cc1cc(C)c(S(=O)(=O)N2CCCC2c2nc(-c3ccc(F)cc3)no2)c(C)c1 (stereo not drawn),.,.
COc1ccc(C2CC(C(F)(F)F)n3nc(C(=O)NCc4ccccc4)c(Cl)c3N2)cc1 (stereo not drawn),.,.
Cn1ccc2c(-c3ccc(F)cc3F)cc3c(c21)C1CCC3C1 (stereo not drawn),58.8,.
Cc1ccc(C2=N/C(=C\c3ccc(Br)cc3)C(=O)O2)cc1[N+](=O)[O-],.,.
Oc1ccc(-c2[nH]ncc2Oc2ccccc2)c(O)c1,.,.
O=C(CCN1CCN(C2c3ccccc3-c3ccccc32)CC1)Nc1cccc(C(F)(F)F)c1,69,.
Cc1ccc(C)c(S(=O)(=O)N2CCCC(C)(C(=O)NCc3ccccc3)C2)c1 (stereo not drawn),.,.
CCN(CC)c1ccc(CNC(=O)c2ccc3[nH]c4c(c3c2)CN(C(C)=O)CC4)cc1,69.1,.
O=C(c1ccccc1O)N1N=C(c2ccc(Cl)cc2)CC1(O)C(F)(F)F (stereo not drawn),59,.
O=S(=O)(Nc1ccc(N2CCCCC2)cc1)c1cc(Cl)sc1Cl,/,.
COc1ccccc1C(NC(=O)Cc1ccccc1)c1ccc2cccnc2c1O (stereo not drawn),.,.
COc1cc(Cl)c(C)cc1NC(=O)C1c2ccccc2C(=O)N2CCc3ccccc3C12 (stereo not drawn),54.0,.
Cc1cccc(-n2nc3c(c2NC(=O)/C=C/c2ccccc2)CSC3)c1C,94.0,.
Clc1ccc(C=Nc2c(-c3ccco3)nc3ccccn23)cc1,55,.
COc1cccc(-c2nc(C3CCN(C(=O)Cc4c[nH]c5ccccc45)CC3)no2)c1,65.1,.
Cn1c(CC2CCN(S(=O)(=O)c3cc(F)cc(F)c3)C2)nc2cccnc21 (stereo not drawn),.,.
COc1ccc(Nc2c([N+](=O)[O-])cc([N+](=O)[O-])c3cccnc23)cc1,.,.
COc1ccc(CNc2ccc3c(c2)OCO3)cc1Br,96,.
CC(=O)N(C)CC(=O)N1N=C(c2ccc(C)c(C)c2)CC1c1ccc(C)cc1 (stereo not drawn),58,.
SMILES,mHTT CaM bind,Pf apPOL block
C=C1CCN([C@@H](CC(C)C)C(=O)Nc2ccc(OC)cc2)S(=O)(=O)c2ccccc21,.,.
COc1cccc(NC(=O)c2cccc(N3CCNC(c4ccccc4)C3)n2)c1 (stereo not drawn),.,.
O=C(C1CCN(c2cnn(Cc3ccccc3)c(=O)c2)CC1)N1CCOCC1,.,.
COc1ccc(C2C(C(=O)Nc3nc4ccccc4s3)=C(C)NC3=C2C(=O)CCC3)c(OC)c1 (stereo not drawn),.,.
O=[N+]([O-])c1cccc2c1NC(c1ccc(Cl)cc1)C1CC=CC21 (stereo not drawn),86,.
COc1ccc(-c2nnc(N3CCC(C(=O)NCc4cccnc4)CC3)o2)cc1,.,.
CC(C)c1cc(C(=O)N2CCCC2c2cccc(F)c2)no1 (stereo not drawn),.,.
O=C1CCC(=O)N1c1ccc(Nc2ccc3c(c2)CCC3)c([N+](=O)[O-])c1,74.0,.
COC(=O)Oc1ccc2c(=O)c(-c3ccccc3Cl)coc2c1,61.0!,.
COc1ccc(CC(=O)N2CCN(c3cccc(Cl)c3)CC2)cc1OC,55,.
Cc1ccc(CNC(=O)N2CCC(n3c(-c4ccoc4)nc4cccnc43)C2)cc1 (stereo not drawn),64,.
O=C(c1ccccc1)N1CCN(c2ccc([N+](=O)[O-])cc2Cl)CC1,.,.
O=C(Cc1nc(-c2cccnc2)n[nH]1)Nc1ccc(F)c(F)c1,.,.
CCCCCCCCCCCCCCCc1noc2c1C(=NO)CCC2,/,.
Cc1cc(Cl)cc2sc(N(CCCn3ccnc3)C(=O)c3cccs3)nc12,82,.
Cc1ccc(C(=O)N(C)C2CCCCC2)c(C2CCN(Cc3cccs3)CC2)n1,.,.
COc1cccc(C2C=C(c3cccc(Br)c3)Nc3nnnn32)c1OC (stereo not drawn),65,.
CCCN1CCn2cc(C(=O)NCc3ccccc3F)nc2C1,.,.
O=C(NCC1CCN(Cc2ccsc2)CC1)C(=O)Nc1ccc(F)c(F)c1,.,.
COc1cccc(C(=O)N2CCC(CCOc3ccc(F)cc3)CC2)c1,.,.
Cc1ccc2[nH]c3c(c2c1)CCCC3NCCCN(C)C (stereo not drawn),.,.
CC1CCCCC1NC(=O)c1cc(=O)[nH]c2ccc(S(=O)(=O)N(C)C3CCCCC3)cc12 (stereo not drawn),.,.
O=C1NC(=Nc2ccc(F)cc2)S/C1=C/c1ccc(O)c(O)c1,57,.
O=C(CSc1nnc(-c2ccco2)n1-c1ccccc1)Nc1ccccc1,.,.
COCCNC(=O)c1cn(C)c(=O)c2c1c1ccccc1n2C,.,.
Cn1cc(CCCC(=O)NCc2cccs2)c2ccccc21,.,.
O=C1CS/C(=C(\C(Cl)=C(Cl)Cl)[N+](=O)[O-])N1c1ccc(F)cc1,.,.
O=C(Cc1csc(NC(=O)C2CCCC2)n1)Nc1nc(-c2cccnc2)cs1,.,.
Cc1cc[n+](C2C(c3ccc(Br)cc3)C(C#N)=C(S)NC2(O)C2CC2)cc1 (stereo not drawn),89,.
